According to PubChem BioAssay (Tox21):
“And” between values parts separate entries of the source, which are not always exact repeats. Equal entries are not always repeated. Records with an inconclusive call do not appear. The source made the active and inactive calls. Unless noted, calls come from the whole dose curve; as a rule, active = well fitted curve in the direction sought with a large enough effect in the repeat runs; inconclusive = weak or mixed curves; inactive = no such curve, though single readings can be large; an effect the other way counts as inactive or inconclusive.

Assays:
[1] = qHTS assay to identify small molecule agonists of the hypoxia (HIF-1) signaling pathway - cell viability counter screen (AID 1224844; calls by dose curve; note: nearly all actives have a fitted effect of over 50% in size)
In short: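 Cytotoxicity was measured in parallel with the HRE-driven beta-lactamase readout: after 17 hrs of compound exposure at 37C, HRE-bla ME-180 cells received CellTiter-Glo and luminescence was recorded 30 min later.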

[2] = qHTS assay to identify small molecule agonists of H2AX (AID 1224845; active = well fitted activation curve with a large enough effect in the signal ratio in the repeat runs, not every such curve was filed as active; the % refers to the signal ratio)
In short: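 Phospho-H2AX Ser139 measured by HTRF (ex 320 nm; em 665 and 620 nm) after 24 hr antibody incubation. Compounds, 15 concentrations, 0.76% DMSO, were applied to CHO-K1 cells for 3hr at 37C before lysis.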

[3] = qHTS assay to identify small molecule agonists of the hypoxia (HIF-1) signaling pathway (AID 1224846; active = well fitted activation curve with a large enough effect in the signal ratio in the repeat runs, not every such curve was filed as active; the % refers to the signal ratio)
In short: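 Compounds from the Tox21 10K library, dissolved in DMSO, are tested for induction of a hypoxia response element–controlled beta-lactamase reporter in ME-180 cells. Exposure lasts 17 hrs at 37C after a 5 hr settling period, followed by CCF4-AM FRET substrate.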

[4] = qHTS assay to identify small molecule agonists of H2AX - cell viability counter screen (AID 1224847; calls by dose curve; note: top concentration of the series differs between compounds; nearly all actives have a fitted effect of over 30% in size)
In short: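 We seed wild-type CHO-K1 cells overnight, treat them for 3 hr at 37C with compounds in 15-concentration series, and quantify remaining viability by CellTiter-Glo luminescence.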

[5] = qHTS assay to identify small molecule antagonists of the estrogen related receptor (ERR) signaling pathway from Tox21 library (AID 1224848); note: nearly all actives have a fitted effect of over 50% in size
In short: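 ERR cell line, 2,000 cells/well. 6 h settle, then compound (DMSO) added; 18 h at 37 C; ONE-Glo luminescence after 30 min RT.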

[6] = qHTS assay to identify small molecule agonists of the estrogen related receptor (ERR) signaling pathway from Tox21 library (AID 1224849; calls by dose curve; note: nearly all actives have a fitted effect of over 15% in size)
In short: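 Cells carrying the ERR reporter were plated and allowed to settle for 6 h, exposed to library compounds for 18 h at 37 C, then lysed with ONE-Glo and luminescence measured.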

[7] = qHTS RealTime-Glo MT Cell Viability Assay in HepG2 cells - 24 hour (AID 1224867); note: nearly all actives have a fitted effect of over 50% in size
In short: (§1)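 HepG2 suspension premixed with RealTime-Glo reagents is plated at 600 cells per well and left 5 h at 37 C/5% CO2. Compounds in DMSO then go in, and bioluminescence reflecting viable cell number is recorded over 40 h.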

[8] = qHTS RealTime-Glo MT Cell Viability Assay in HEK293 cells - 32 hour (AID 1224868); note: top concentration of the series differs between compounds; nearly all actives have a fitted effect of over 50% in size
In short: (§2)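 Reads taken at 0, 8, 16, 24, 32 and 40 h from the same wells. HEK293 cells (600/well) carried RealTime-Glo reagents from seeding, with compound added after a 5 h settle at 37 C.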

[9] = A CellTox Green Cytotoxicity Assay to monitor cytotoxicity in HEK293 cells - 0 hour (AID 1224869); note: nearly all actives have a fitted effect of over 50% in size
In short: (§3)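 Cells (HEK293, 600/well) and dye reagent are dispensed together. After 5 h at 37 C, 23 nL compound is pinned in. Plates stay at 37 C for 40 h with fluorescence read at 0h, 8h, 16h, 24h, 32h and 40h.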

[10] = A CellTox Green Cytotoxicity Assay to monitor cytotoxicity in HEK293 cells - 40 hour (AID 1224871); note: nearly all actives have a fitted effect of over 45% in size
In short: as §3

[11] = qHTS RealTime-Glo MT Cell Viability Assay in HEK293 cells - 16 hour (AID 1224872)
In short: as §2

[12] = qHTS RealTime-Glo MT Cell Viability Assay in HepG2 cells - 8 hour (AID 1224873); note: nearly all actives have a fitted effect of over 55% in size
In short: (§4)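 Real-time viability: cells seeded at 600 per well together with NanoLuc and cell-permeant prosubstrate, compounds added after 5 h incubation. Luminescence tracked at 0, 8, 16, 24, 32 and 40 h of exposure.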

[13] = qHTS RealTime-Glo MT Cell Viability Assay in HEK293 cells - 40 hour (AID 1224874); settings: RealTime-Glo luminescence; max response: stronger effect = lower value; note: nearly all actives have a fitted effect of over 50% in size
In short: (§5)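 Real-time viability in HEK293: signal arises when living cells convert a prosubstrate for NanoLuc in the medium, so luminescence tracks viable cell number. Compound (23 nL, DMSO) added 5 h post-seeding; kinetic reads at 0–40 h, 37 C.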

[14] = A CellTox Green Cytotoxicity Assay to monitor cytotoxicity in HEK293 cells - 24 hour (AID 1224875); note: series mostly up to about 77 µM; nearly all actives have a fitted effect of over 45% in size
In short: as §3

[15] = A CellTox Green Cytotoxicity Assay to monitor cytotoxicity in HepG2 cells - 16 hour (AID 1224876); note: nearly all actives have a fitted effect of over 45% in size
In short: (§6)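 Cells and non-lytic dye reagent are dispensed together (600 HepG2 cells/well) and incubated 5 h before DMSO compound transfer. Kinetic fluorescence is then recorded in the same wells during 40 h at 37 C.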

[16] = qHTS RealTime-Glo MT Cell Viability Assay in HepG2 cells - 32 hour (AID 1224877); note: nearly all actives have a fitted effect of over 55% in size
In short: as §1

[17] = A CellTox Green Cytotoxicity Assay to monitor cytotoxicity in HepG2 cells - 24 hour (AID 1224878); note: nearly all actives have a fitted effect of over 45% in size
In short: as §6

[18] = A CellTox Green Cytotoxicity Assay to monitor cytotoxicity in HepG2 cells - 40 hour (AID 1224879); note: nearly all actives have a fitted effect of over 40% in size
In short: as §6

[19] = qHTS RealTime-Glo MT Cell Viability Assay in HEK293 cells - 0 hour (AID 1224880)
In short: as §5

[20] = qHTS RealTime-Glo MT Cell Viability Assay in HepG2 cells - 40 hour (AID 1224870); note: nearly all actives have a fitted effect of over 50% in size
In short: as §4
% is set by controls: 0 for no effect and ±100 for the full control effect.

Cc1ccc(C(C)C)c(O)c1
inactive: outcome [1] | outcome [2] | outcome [3] | outcome [4] | outcome [5] | outcome [6] | Potency [7] | Potency [8] | outcome [9] | Potency [10] | Potency [11] | Potency [12] | max response [13] -11.7% and 0.827% | Potency [14] | outcome [15] | outcome [16] | Potency [17] | Potency [18] | outcome [19]

NCCNCCN
inactive: outcome [1] | outcome [2] | outcome [3] | outcome [4] | outcome [5] | outcome [6] | Potency [8] | outcome [9] | outcome [20] | Potency [10] | Potency [11] | Potency [12] | Potency [14] | outcome [16] | Potency [17] | Potency [18] | outcome [19]

COc1ccc(N)c(C)c1
inactive: outcome [1] | outcome [2] | outcome [3] | outcome [4] | Potency [7] | Potency [8] | outcome [9] | outcome [20] | Potency [10] | Potency [11] | Potency [12] | max response [13] 9.17% and 3.97% | Potency [14] | outcome [15] | outcome [16] | Potency [17] | Potency [18] | outcome [19]

CC(=O)CCC=C(C)C
inactive: outcome [1] | outcome [2] | outcome [3] | outcome [4] | outcome [5] | outcome [6] | Potency [7] | Potency [8] | outcome [9] | outcome [20] | Potency [10] | Potency [11] | Potency [12] | max response [13] 10.6% and -4.31% | Potency [14] | outcome [15] | outcome [16] | Potency [17] | Potency [18] | outcome [19]

CCc1ccccc1CC
inactive: outcome [1] | outcome [2] | outcome [3] | outcome [4] | outcome [5] | outcome [6] | Potency [7] | Potency [8] | outcome [9] | outcome [20] | Potency [10] | activity change, negative = cytotoxicity [11] 1.28% [at 15.8 µM] | Potency [12] | max response [13] 10.8% and 1.1% | Potency [14] | outcome [16] | Potency [17] | Potency [18] | outcome [19]

OCc1ccccc1
inactive: outcome [1] | outcome [2] | outcome [3] | outcome [4] | outcome [5] | outcome [6] | Potency [7] | Potency [8] | outcome [9] | outcome [20] | Potency [10] | Potency [11] | max response [13] -3.29% and 13.4% | Potency [14] | outcome [16] | Potency [17] | Potency [18] | outcome [19]

CC(C)c1cccc(C(C)C)c1
inactive: outcome [1] | outcome [2] | outcome [3] | outcome [4] | outcome [5] | outcome [6] | Potency [7] | Potency [8] | outcome [9] | Potency [10] | Potency [11] | Potency [12] | max response [13] 2.88% and 7.17% | Potency [14] | outcome [16] | Potency [17] | Potency [18] | outcome [19]

N#Cc1ccccc1
inactive: outcome [1] | outcome [2] | outcome [3] | outcome [4] | outcome [5] | outcome [6] | Potency [7] | Potency [8] | outcome [9] | outcome [20] | Potency [10] | Potency [11] | max response [13] 6.77% and 3.17% | Potency [14] | outcome [15] | outcome [16] | Potency [17] | Potency [18] | outcome [19]

NCCCCCCN
inactive: outcome [1] | outcome [2] | outcome [3] | outcome [4] | outcome [5] | outcome [6] | Potency [7] | Potency [8] | outcome [9] | outcome [20] | Potency [10] | Potency [11] | Potency [12] | max response [13] -0.521% and 1.93% | Potency [14] | outcome [15] | outcome [16] | Potency [17] | Potency [18] | outcome [19]

CC(=O)OCc1ccccc1
inactive: outcome [1] | outcome [2] | outcome [3] | outcome [4] | Potency [7] | Potency [8] | outcome [9] | outcome [20] | Potency [10] | Potency [11] | Potency [12] | max response [13] -41.8% and -21% | Potency [14] | outcome [15] | outcome [16] | Potency [17] | Potency [18] | outcome [19]

Cc1ccc2ncccc2c1
inactive: outcome [1] | outcome [2] | outcome [3] | outcome [4] | outcome [5] | outcome [6] | Potency [7] | Potency [8] | outcome [9] | outcome [20] | Potency [10] | Potency [11] | Potency [12] | max response [13] 0.634% and 3.71% | Potency [14] | outcome [15] | outcome [16] | Potency [17] | Potency [18] | outcome [19]

CC(CCl)OP(=O)(OC(C)CCl)OC(C)CCl (stereo not drawn)
inactive: outcome [1] | outcome [2] | outcome [3] | outcome [4] | outcome [5] | outcome [6] | Potency [8] | outcome [9] | Potency [10] | Potency [11] | max response [13] -21.3% and -15.3% | Potency [14] | outcome [16] | Potency [17] | Potency [18] | outcome [19]

CC(=O)OC1CC(C)OC(C)O1 (stereo not drawn)
inactive: outcome [1] | outcome [2] | outcome [3] | outcome [4] | outcome [5] | outcome [6] | Potency [7] | Potency [8] | outcome [9] | Potency [10] | Potency [11] | Potency [12] | max response [13] 5.08% and 9.58% | Potency [14] | outcome [16] | Potency [17] | Potency [18] | outcome [19]

O=C(O)c1cc2ccccc2cc1O
inactive: outcome [1] | outcome [2] | outcome [3] | outcome [4] | outcome [5] | outcome [6] | Potency [7] | Potency [8] | outcome [9] | outcome [20] | Potency [10] | Potency [11] | Potency [12] | Potency [14] | outcome [15] | outcome [16] | Potency [17] | Potency [18] | outcome [19]

CCCCCC(=O)O
inactive: outcome [1] | outcome [2] | outcome [3] | outcome [4] | outcome [5] | outcome [6] | Potency [7] | Potency [8] | outcome [9] | Potency [10] | Potency [11] | Potency [12] | max response [13] 18.5% and 15.2% | Potency [14] | outcome [15] | outcome [16] | Potency [17] | Potency [18] | outcome [19]
